Results as given in PubChem BioAssay AID1159580 (chemical genetic matrix, 2015).
In all, about 5,500 compounds went through this assay and about 2,000 (36%) were called active. Another 18% or so got no clear call; they are omitted. Cut-off read from the data, not from the text of the source: active = normalized growth mostly below about 0.91 (no sharp cut-off); inconclusive = no clear call, values can overlap the other calls; inactive = mostly above about 0.92. This is one part of the list.

Test: chemical genetic growth profiling, strain panel (AID 1159580);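 note: tested at 20 µM; growth read once vehicle control cultures reached saturation at 30 °C; 1 = growth at the plate median or of vehicle wells; lower values mean less growth of the strain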
Conditions: S. cerevisiae deletion strains, growth OD

Measured: normalized growth

COc1ccccc1/C=C\C(=O)O
inactive: locus YAL013W, strain DEP1, active compounds read low 1.02 | locus YAL021C, strain ccr4, active compounds read low 1.01 | locus YAL026C, strain drs2, active compounds read low 1.01 | locus YAL030W, strain snc1, active compounds read low 0.988 | locus YBL061C, strain skt5, active compounds read low 1 | locus YBR009C, strain hhf1, active compounds read low 1 | locus YBR021W, strain FUR4, active compounds read low 1.02 | locus YBR023C, strain chs3, active compounds read low 1.01 | locus YBR171W, strain sec66, active compounds read low 0.996 | locus YBR229C, strain ROT2, active compounds read low 1.02 | locus YBR231C, strain swc5, active compounds read low 1.02 | locus YBR279W, strain paf1, active compounds read low 1 | locus YCL011C, strain gbp2, active compounds read low 0.99 | locus YCL016C, strain dcc1, active compounds read low 1.01 | locus YCL029C, strain bik1, active compounds read low 1.02 | locus YCL061C, strain MRC1, active compounds read low 0.993 | locus YCL069W, strain vba3, active compounds read low 0.996 | locus YCR088W, strain abp1, active compounds read low 0.996 | locus YDL005C, strain med2, active compounds read low 1 | locus YDL035C, strain GPR1, active compounds read low 1.08 | locus YDL040C, strain nat1, active compounds read low 0.994 | locus YDL074C, strain BRE1, active compounds read low 1.19 | locus YDL101C, strain DUN1, active compounds read low 1.01 | locus YDL185W, strain tfp1, active compounds read low 0.971 | locus YDL192W, strain arf1, active compounds read low 1.04 | locus YDR001C, strain nth1, active compounds read low 0.991 | locus YDR069C, strain doa4, active compounds read low 1.03 | locus YDR101C, strain arx1, active compounds read low 1.01 | locus YDR137W, strain rgp1, active compounds read low 0.955 | locus YDR159W, strain sac3, active compounds read low 1.03 | locus YDR162C, strain NBP2, active compounds read low 1.05 | locus YDR195W, strain ref2 1.07 | locus YDR297W, strain sur2, active compounds read low 0.994 | locus YDR318W, strain mcm21, active compounds read low 1.04 | locus YDR334W, strain swr1, active compounds read low 1.01 | locus YDR335W, strain msn5, active compounds read low 1 | locus YDR388W, active compounds read low 1 | locus YDR392W, strain spt3, active compounds read low 0.793 | locus YDR502C, strain sam2, active compounds read low 1.03 | locus YEL003W, strain gim4, active compounds read low 0.996 | locus YEL037C, strain rad23, active compounds read low 1 | locus YEL061C, strain CIN8 (second series), active compounds read low 0.992 | locus YER015W, strain faa2, active compounds read low 1.01 | locus YER016W, strain bim1, active compounds read low 1.01 | locus YER110C, active compounds read low 1.03 | locus YER111C, strain swi4, active compounds read low 0.993 | locus YER155C, strain BEM2 (second series), active compounds read low 0.949 | locus YER155C, strain BEM2, active compounds read low 1.01 | locus YER167W, strain BCK2, active compounds read low 1.01 | locus YFR010W, strain ubp6, active compounds read low 1.02 | locus YGL078C, strain dbp3, active compounds read low 1.02 | locus YGL086W, strain mad1, active compounds read low 1.01 | locus YGL167C, strain pmr1, active compounds read low 0.991 | locus YGL173C, strain kem1, active compounds read low 0.998 | locus YGL227W, strain vid30, active compounds read low 1 | locus YGL240W, strain doc1, active compounds read low 0.981 | locus YGL248W, strain PDE1, active compounds read low 1.08 | locus YGL253W, strain hxk2, active compounds read low 1.01 | locus YGR078C, strain PAC10, active compounds read low 1.06 | locus YGR135W, strain pre9, active compounds read low 1.04 | locus YGR252W, strain gcn5, active compounds read low 1.15 | locus YHR013C, strain ard1, active compounds read low 0.927 | locus YHR027C, strain rpn1, active compounds read low 1 | locus YHR030C, strain SLT2, active compounds read low 1.01 | locus YHR079C, strain IRE1 (second series), active compounds read low 1.03 | locus YHR094C, strain hxt1, active compounds read low 0.998 | locus YHR129C, strain ARP1, active compounds read low 1.03 | locus YHR142W, strain chs7, active compounds read low 0.971 | locus YHR200W, strain rpn10, active compounds read low 1.01 | locus YIL066C, strain RNR3, active compounds read low 1.03 | locus YIL073C, strain SPO22, active compounds read low 1.23 | locus YIL125W, strain kgd1, active compounds read low 1.01 | locus YIR030C, strain dcg1, active compounds read low 1.02 | locus YJL092W, strain hpr5, active compounds read low 1 | locus YJL095W, strain BCK1 (second series), active compounds read low 1.02 | locus YJL095W, strain BCK1, active compounds read low 1.07 | locus YJL115W, strain asf1, active compounds read low 1.02 | locus YJL129C, strain trk1, active compounds read low 0.989 | locus YJL134W, strain LCB3, active compounds read low 1.01 | locus YJL154C, strain vps35, active compounds read low 1.01 | locus YJL164C, strain tpk1, active compounds read low 0.992 | locus YJL166W, strain qcr8, active compounds read low 0.98 | locus YJL168C, strain set2, active compounds read low 1.04 | locus YJL187C, strain SWE1 (second series), active compounds read low 1.04 | locus YJL187C, strain SWE1, active compounds read low 0.991 | locus YJR043C, strain POL32, active compounds read low 1.05 | locus YJR075W, strain HOC1, active compounds read low 1.02 | locus YKL009W, strain mrt4, active compounds read low 1.03 | locus YKL068W, active compounds read low 1.01 | locus YKL085W, strain MDH1 (second series), active compounds read low 0.99 | locus YKL085W, strain MDH1, active compounds read low 0.99 | locus YKL160W, strain elf1, active compounds read low 0.986 | locus YKR001C, strain vps1, active compounds read low 1.07 | locus YKR026C, strain gcn3, active compounds read low 1 | locus YKR091W, strain srl3, active compounds read low 0.995 | locus YLL001W, strain dnm1, active compounds read low 0.993 | locus YLL026W, active compounds read low 1 | locus YLL041C, strain sdh2, active compounds read low 0.999 | locus YLR027C, strain aat2, active compounds read low 1.01 | locus YLR039C, strain RIC1, active compounds read low 1.22 | locus YLR058C, strain SHM2, active compounds read low 1.04 | locus YLR102C, strain apc9, active compounds read low 1.01 | locus YLR221C, strain rsa3, active compounds read low 0.988 | locus YLR258W, strain gsy2, active compounds read low 0.987 | locus YLR262C, strain YPT6 (second series), active compounds read low 0.932 | locus YLR268W, strain sec22, active compounds read low 1.05 | locus YLR320W, strain mms22, active compounds read low 0.942 | locus YLR330W, strain CHS5, active compounds read low 1.03 | locus YLR342W, strain FKS1 (second series), active compounds read low 1.05 | locus YLR342W, strain FKS1, active compounds read low 0.996 | locus YLR357W, strain rsc2, active compounds read low 1.02 | locus YLR370C, strain arc18, active compounds read low 1 | locus YLR371W, strain rom2, active compounds read low 1.02 | locus YLR384C, strain iki3, active compounds read low 1.03 | locus YLR418C, strain cdc73, active compounds read low 1.15 | locus YML016C, strain PPZ1, active compounds read low 1.01 | locus YML032C, strain rad52, active compounds read low 1.03 | locus YML120C, strain ndi1, active compounds read low 0.994 | locus YML124C, strain tub3, active compounds read low 1.02 | locus YMR058W, strain fet3, active compounds read low 0.999 | locus YMR078C, strain ctf18, active compounds read low 1.02 | locus YMR125W, strain sto1, active compounds read low 1 | locus YMR129W, active compounds read low 0.993 | locus YMR205C, strain PFK2, active compounds read low 0.928 | locus YMR223W, strain ubp8, active compounds read low 1.03 | locus YMR231W, strain pep5, active compounds read low 1.01 | locus YMR307W, strain GAS1, active compounds read low 1.25 | locus YNL067W, strain RPL9B, active compounds read low 1.01 | locus YNL071W, strain lat1, active compounds read low 0.966 | locus YNL153C, strain GIM3, active compounds read low 1.06 | locus YNL209W, strain ssb2, active compounds read low 1.01 | locus YNL233W, strain BNI4, active compounds read low 1.08 | locus YNL248C, strain rpa49, active compounds read low 1 | locus YNL250W, strain rad50, active compounds read low 1.02 | locus YNL271C, strain bni1, active compounds read low 1.01 | locus YNL298W, strain CLA4, active compounds read low 1.03 | locus YNL307C, strain MCK1, active compounds read low 1.02 | locus YNL322C, strain KRE1 (second series), active compounds read low 0.999 | locus YNR049C, strain mso1, active compounds read low 1 | locus YNR052C, strain pop2, active compounds read low 1.03 | locus YOL006C, strain TOP1, active compounds read low 1.32 | locus YOL012C, strain htz1 1.02 | locus YOL147C, strain pex11, active compounds read low 1.02 | locus YOR001W, strain rrp6, active compounds read low 0.979 | locus YOR061W, strain CKA2, active compounds read low 1.02 | locus YOR069W, strain VPS5, active compounds read low 1.02 | locus YOR070C, strain gyp1, active compounds read low 1 | locus YOR080W, strain dia2, active compounds read low 1.01 | locus YOR083W, strain WHI5, active compounds read low 0.994 | locus YOR106W, strain vam3, active compounds read low 0.995 | locus YOR136W, strain idh2, active compounds read low 1.02 | locus YOR144C, strain elg1, active compounds read low 1.02 | locus YOR184W, strain ser1, active compounds read low 1.05 | locus YOR265W, strain rbl2, active compounds read low 0.994 | locus YOR270C, strain vph1, active compounds read low 0.843 | locus YOR290C, strain snf2, active compounds read low 0.952 | locus YOR316C, strain cot1, active compounds read low 1.01 | locus YPL051W, strain arl3, active compounds read low 0.992 | locus YPL078C, strain atp4, active compounds read low 0.987 | locus YPL106C, strain sse1, active compounds read low 0.987 | locus YPL240C, strain hsp82, active compounds read low 1 | locus YPR119W, strain clb2, active compounds read low 1.02 | locus YPR141C, strain kar3, active compounds read low 0.999 | locus YPR163C, strain tif3, active compounds read low 1.02 | locus YPR167C, strain met16, active compounds read low 1.03 | strain wtn01, active compounds read low 1.03
